# Only some compounds are listed: those with a hit (about 3.1% of all), similar ones and a draw of the others.
# GCN5L2 inh = inhibitors of human GCN5L2 histone acetyltransferase; Potency, µM (top dose mostly 58.9 µM), for the others: at the highest dose activity change, negative = inhibition, usual class: inhibitors; 390,000 compounds, 0.21% hits; GCN5L2 HAT assay, ThioGlo1 CoA-SH fluorescence; AID 504327; also: potency is read from the fitted curve at half-maximal effect
#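 ThioGlo1-coupled HAT assay: 20nM GCN5L2, 70uM acetyl-CoA, 75uM H3(1-25) peptide, pH 7.5. Fluorescence read at 340/540nm at start and after 20 min at room temperature.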
# GLS inhibitor = inhibitors of human glutaminase (GLS); O94925; GLS enzymatic activity, qHTS titration; Potency, µM (series often up to 45.5 µM), for inactives: at the top dose activity change, negative = inhibition, usual class: inhibitors; 410,000 compounds, 0.21% hits; AID 624170; also: potency is read from the fitted curve at half-maximal effect
#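 Coupled fluorescence readout: glutamate oxidase/HRP/Amplex Red detect glutamate formed by hKGA from L-glutamine (1 mM solution added). Buffer 45 mM KH2PO4 pH 8.2, 0.02% Tween-20; reads at t0 and 30 min RT.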
# PI4K2A inh = blocks human PI4K2A kinase activity. Q9BTU6. 420,000 compounds, 0.13% hits. purified PI4K2A, ADP-Glo luminescence, 1 h; stronger effect = lower value. activity change, negative = inhibition, % at 76.9 µM; in the data active = activity change below about -50%; inconclusive = mostly about -30% to -49%;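 also: -100% = wells without enzyme as full effect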
#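 Compounds are screened against recombinant PI4K2A using PI as substrate and ATP, the latter dispensed at 300 microM. Reactions run one hour at ambient temperature before ADP-Glo detection; full inhibition defined by wells lacking enzyme.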
# PLK1 PBD block = inhibitors of human PLK1 polo-box domain binding; Potency, µM, for inactives: max response, negative = inhibition, most hits filed as inhibitors; 360,000 compounds, 2.8% hits; Plk1 PBD binding of FITC phosphopeptide, fluorescence polarization; also: potency is read from the fitted curve at half-maximal effect; series mostly up to about 57 µM; nearly all actives have a fitted effect of over 65% in size
# Target sequence (P53350 whole entry, looked up, the tested form may be a part): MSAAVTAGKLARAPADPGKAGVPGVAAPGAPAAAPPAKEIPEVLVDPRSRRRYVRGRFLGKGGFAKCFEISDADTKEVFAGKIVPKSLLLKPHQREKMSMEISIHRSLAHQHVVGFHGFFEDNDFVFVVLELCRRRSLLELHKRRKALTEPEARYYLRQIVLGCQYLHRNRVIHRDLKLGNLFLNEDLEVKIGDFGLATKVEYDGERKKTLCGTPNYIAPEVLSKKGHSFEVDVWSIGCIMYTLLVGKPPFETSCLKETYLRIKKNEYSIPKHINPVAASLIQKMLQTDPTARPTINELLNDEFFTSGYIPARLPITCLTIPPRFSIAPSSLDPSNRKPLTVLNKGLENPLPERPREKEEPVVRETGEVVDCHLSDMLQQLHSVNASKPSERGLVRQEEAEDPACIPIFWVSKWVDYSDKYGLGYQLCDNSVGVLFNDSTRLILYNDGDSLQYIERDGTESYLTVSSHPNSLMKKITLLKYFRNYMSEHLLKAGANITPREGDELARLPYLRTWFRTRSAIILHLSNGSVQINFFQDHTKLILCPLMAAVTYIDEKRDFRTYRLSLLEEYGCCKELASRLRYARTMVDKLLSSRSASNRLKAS
# VDR inhibitor = inhibitors of human vitamin D receptor; P11473; VDR-SRC2-3 peptide fluorescence polarization, 2 h; Potency, µM, without a hit: max response, negative = inhibition, actives largely listed as inhibitors; 400,000 compounds, 0.93% hits; AID 504847; also: potency is read from the fitted curve at half-maximal effect
#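 Two reagent solutions held at 4 deg C in the dark were dispensed, compounds pinned at 23 nl, and the mixture incubated 2 h at room temperature. Read-out: fluorescence polarization of VDR–SRC2-3 peptide binding.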
# * marks the source's active call; other numbers are inactive results; ? = inconclusive; · = no result shown; ! = repeats disagree. Unless noted, calls follow the shape of the dose curve; as a rule, active = well fitted curve in the direction sought with a large enough effect; inconclusive = small, poorly fitted or top-dose-only effect, or another doubt; inactive = no such curve, though single readings can be large; an effect the other way counts as inactive or inconclusive. Unless noted, % is scaled to controls: 0 for no effect and ±100 for the full control effect.
SMILES,GCN5L2 inh,GLS inhibitor,PI4K2A inh,PLK1 PBD block,VDR inhibitor
COc1ccc(CCNC(=O)CCN2C(=O)C3CC=CCC3C2=O)cc1OC (stereo unspecified),-4%,15%,5,24µM*,9%
Cc1ccccc1Cn1c(=O)c2c(nc3n2CCCN3Cc2ccccc2)n(C)c1=O,·,11µM*,2,-2%,14%
CS(=O)(=O)N(Cc1nnc(-c2cccs2)o1)c1ccc(Cl)cc1F,0%,-17%,3,12µM*,-21%
CCCOc1ccc(C2=CSC3=NCCN23)cc1[N+](=O)[O-],-3%,20%,1,30µM*,?
CSC1=NC(C)(C)C=C(/C=C/c2ccc(Cl)cc2Cl)N1,-13%,-1%,2,?,?
CC(/C=C1\SC(=S)N(NC(=O)c2ccc(C)cc2)C1=O)=C\c1ccccc1,1%,5%,-10,-1%,-3%
COc1ccc(/C=C/S(=O)(=O)NC2CCCC2)c(CNC(=O)OC(C)(C)C)c1,·,·,-4,·,·
CC(C)n1ncc2c(C(=O)O)cc(C3CC3)nc21,-5%,3%,-3,30µM*,?
Cc1ccc(S(=O)(=O)NCC(=O)Nc2cccc([N+](=O)[O-])c2)cc1,-5%,-3%,-3,-5%,2%
CC(C)CNS(=O)(=O)CC1NCc2cc3c(cc21)OCO3 (stereo unspecified),·,·,1,·,·
CCCCc1nnc(NC(=O)CSc2nc(O)c(Cc3ccccc3)c(=O)[nH]2)s1,-1%,-2%,-8,27µM*,-3%
COc1ccc(-c2nnc(SCc3c(F)cccc3F)n2N)cc1,·,·,-5,·,·
CCN(CC)c1c([N+](=O)[O-])c(=O)n(C)c2ccccc12,-6%,-5%,-1,-13%,5%
COCCN(C(=O)COC(=O)CCc1nc2ccccc2s1)c1c(N)n(Cc2ccccc2)c(=O)[nH]c1=O,?,-1%,-1,-7%,-9%
Cc1nnc(-c2ccc(Oc3ccc(Cl)cc3)c([N+](=O)[O-])c2)o1,-2%,-5%,-2,21µM*,?
Cc1csc2nc(COC(=O)c3cccc(NC(=O)c4cccc(Cl)c4)c3)cc(=O)n12,-1%,-2%,3,·,0%
CC(=O)N1N=C(c2c(-c3ccccc3)c3cc(Br)ccc3[nH]c2=O)CC1c1ccco1 (stereo unspecified),2%,0%,-22,-18%,79µM*
N#CC1=C2SCN(Cc3ccccc3)CN2C(=O)CC1c1cccs1 (stereo unspecified),?,6%,-13,24µM*,?
O=C(C#Cc1ccccc1)c1cccc([N+](=O)[O-])c1,0%,57%,21,0.6µM*,?
O=C(Oc1c(Br)cc(C(=S)N2CCOCC2)cc1Br)c1ccc(Cl)cc1,-15%,-16%,-6,6.7µM*,?
c1csc(-c2nn3c(Cn4cnc5ccccc54)nnc3s2)c1,-24%,-2%,-2,21µM*,-37%
O=C(Nc1ccc(Cl)c(Cl)c1)C1CCCN(c2nnc(-n3cccc3)s2)C1 (stereo unspecified),·,·,-3,·,·
CN(C)CCN(Cc1ccccc1)S(=O)(=O)c1ccc2[nH]c(=O)ccc2c1,-6%,0%,-2,·,11%
COc1cc(C(=O)NS(=O)(=O)c2ccccc2C)ccc1Cc1cn(C)c2ccc(NC(=O)OC3CCCC3)cc12,7.1µM*,1%,1,·,50µM*
CCOc1ccc(CCNC(=O)c2ccc(CS(=O)Cc3cccc(Cl)c3)o2)cc1 (stereo unspecified),-7%,5%,12,27µM*,?
SMILES,GCN5L2 inh,GLS inhibitor,PI4K2A inh,PLK1 PBD block,VDR inhibitor
COc1ccccc1/C=N/NC(=O)c1cccc2ccccc12,1%,?,-3,15µM*,79µM*
O=[N+]([O-])c1ccc(N2CCCCC2)cc1N1CCOCC1,-6%,-3%,-17,-1%,1%
COc1ccc(N2C(=O)CCSC23C(=O)N(Cc2ccc(F)cc2)c2ccccc23)cc1Cl (stereo unspecified),-4%,0%,-3,·,3%
O=S(=O)(c1ccccc1)c1nc(-c2ccccc2F)oc1N1CCOCC1,1%,14%,3,·,-1%
COCCCN1C(=O)[C@H](CC(=O)N2CCCCC2)[C@]2(C(=O)OC)CCCCC=C12,·,·,7,·,·
c1coc(-c2nc3cc4ccccc4cc3nc2-c2ccco2)c1,·,·,·,·,22µM*

# High-throughput results deposited in PubChem BioAssay by National Center for Advancing Translational Sciences (NCATS).
